# Data: PubChem BioAssay
# Active and inactive are the calls of the source.
# Test: basal S. cerevisiae growth modulation, no modifier, primary screen, OD600, strain BY4716, 24 h, basal condition (AID 1173)
# Settings: OD600, 24 h, higher = more signal, called active from +8 up or from −8 down
row,Compound,z-score
1,COc1cc2c(cc1OC)CN(C(=O)[C@H]1[C@@H]3C(=O)O[C@@H](c4ccccc4)[C@@H](c4ccccc4)N3[C@@H](c3ccc(O)cc3)[C@]13C(=O)Nc1ccccc13)CC2,0.744 (inactive)
2,O=C1O[C@H](c2ccccc2)[C@H](c2ccccc2)N2[C@H]1[C@@H](C(=O)N1CCCCCCC1)[C@]1(C(=O)Nc3ccc(C#CC4=CCCCC4)cc31)[C@H]2c1ccc(OCCO)cc1,0.362 (inactive)
3,COC(=O)[C@@]1(CCC(=O)OC(C)(C)C)N=C(c2ccc(OCCCO)cc2)O[C@H]1c1ccccc1N=[N+]=[N-],0.381 (inactive)
4,O=C1C2C=CC(C(O)c3cc(C(F)(F)F)cc(C(F)(F)F)c3)N(n3cnnc3)C2C(=O)N1Cc1ccccc1 (configuration not stated),-1.01 (inactive)
5,CCCCCN1CC=CC23O[C@@H]4C=CCCOC(=O)C4[C@H]2C(=O)N(CCCCCO)[C@@H]3C1=O (some centres not stated),0.388 (inactive)
6,COc1ccc([Si](C)(C)[C@@H]2[C@@H](CCO)O[C@]3(C(=O)N(Cc4ccc(N(C=O)c5ccccc5)cc4)c4ccccc43)[C@H]2C)cc1,1.76 (inactive)
7,C=CCOC(=O)[C@H]1[C@@H]2C(=O)O[C@@H](c3ccccc3)[C@@H](c3ccccc3)N2[C@@H](c2ccc(OCCOC(=O)[C@H]3C[C@H]4C(=O)N[C@@H](CCCCNC(C)=O)C(=O)N4[C@H]3c3cccc(OCCO)c3)cc2)[C@]12C(=O)Nc1ccccc12,0.922 (inactive)
8,[N-]=[N+]=NCc1ccccc1C[C@]1(C(N)=O)COC(c2ccc(OCCCO)cc2)=N1,-1.66 (inactive)
9,C=C(CC1([C@@H](NP(=O)(c2ccccc2)c2ccccc2)[C@H]2C[C@@H]2CCCC)CC1)c1ccccc1,1.06 (inactive)
10,CC[C@@H]1C=C(C(=O)O)[C@H](c2ccc(Br)cc2)N1S(=O)(=O)c1ccc(C)cc1,-0.14 (inactive)
11,C=C(CCCC)/C(=C/C[C@H](OC(C)=O)c1ccccc1OCCO)c1cc(C(=O)OC)ccc1OC,-0.863 (inactive)
12,COC(=O)[C@@]1(Cc2ccc(OC)cc2)[C@H]2c3cc(C(=O)N(C)C)n(C)c3C[C@H]2CN1C(=O)c1ccccc1,1.3 (inactive)
13,CN(C)CCCCCCNC(=O)[C@H]1C[C@H]2C(=O)N[C@@H](CCCCN)C(=O)N2[C@H]1c1cccc(OCCO)c1,-1.69 (inactive)
14,NC(=O)NCC#Cc1ccc2c(c1)[C@]1(C(=O)N2)[C@H](c2ccccc2OCCO)N2[C@H](c3ccccc3)[C@H](c3ccccc3)OC(=O)[C@H]2[C@@H]1C(=O)Nc1nc2ccccc2s1,1.21 (inactive)
15,CC1CC/C=C\[C@H]2OC34C=CCN(C(C)(C)C)C(=O)[C@H]3N(CCO)C(=O)[C@@H]4C2C(=O)O1 (some centres not stated),-0.68 (inactive)
16,C=C(COC)/C(=C/C[C@H](OC(C)=O)c1ccc(CO)o1)c1cc(C(=O)OC)ccc1OC,-0.0209 (inactive)
17,CNS(=O)(=O)c1ccc(C)cc1,-1.13 (inactive)

# Test: MM1S myeloma cell viability, profiling panel, resazurin fluorescence, basal, 24 h, PK04 Diversity Set (AID 1174);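 further: MM1S multiple myeloma cell line; test concentration not given here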
# Settings: higher = more signal, called active from +8 up or from −8 down
row,Compound,z-score
1,O=C1NC(=O)C2C1C=CC(C(O)c1cc(C(F)(F)F)cc(C(F)(F)F)c1)N2Nc1ccccn1 (configuration not stated),-1.27 (inactive)
2,C=C(/C(=C/C[C@H](OC(C)=O)c1ccccc1OCCO)c1cnc2ccccc2c1)C(C)C,-1.09 (inactive)
3,COC(=O)[C@H](Cc1ccccc1)N1CC2=C[C@@H](C3CC3)n3c(=O)n(C)c(=O)n3[C@H]2[C@@H]1[C@@H](O)Cc1ccccc1,-1.07 (inactive)
4,CC(=O)n1cc(C(O)C2C=CC3C(=O)N(c4ccccc4)C(=O)C3N2Nc2ccc([N+](=O)[O-])cc2)c2ccccc21 (configuration not stated),-1.15 (inactive)
5,CN1C=C(C(=O)OCCS(C)(=O)=O)C(C(=O)OCCS(C)(=O)=O)=CC(c2ccc(CO)cc2)=CC1C1CC1 (configuration not stated),-0.83 (inactive)
6,COC(=O)[C@]1(CCC(=O)OC(C)(C)C)N=C(c2ccc(OCCCO)cc2)O[C@@H]1c1ccccc1CN=[N+]=[N-],-5.09 (inactive)
7,C=CCNC(=O)[C@@H]1[C@H]2C(=O)O[C@H](c3ccccc3)[C@H](c3ccccc3)N2[C@H](c2ccc(OCCO)cc2)[C@@]12C(=O)Nc1ccc(C#CCC(C(=O)OC)C(=O)OC)cc12,-6.55 (inactive)
8,COC(=O)C(CC#Cc1ccc2c(c1)[C@]1(C(=O)N2)[C@H](c2ccc(OCCO)cc2)N2[C@H](c3ccccc3)[C@H](c3ccccc3)OC(=O)[C@H]2[C@@H]1C(=O)N1CCc2cc(OC)c(OC)cc2C1)C(=O)OC,0.164 (inactive)
9,NC(=O)N1C(=O)C2C(C1=O)C1C=C(c3ccc(CO)cc3)C2C(c2cccs2)N1Cc1cccc(OC(F)(F)F)c1 (configuration not stated),-0.683 (inactive)
10,C=CCC(OC(C)=O)[C@@H]1[C@@H](N(Cc2ccc(-c3ccccc3)cc2)C(=O)c2cccc3ccccc23)c2cc(OCCCO)ccc2N1C(=O)c1ccc(-c2ccccc2)cc1 (some centres not stated),0.395 (inactive)
11,COc1cc(NN2C(C(O)c3ccco3)C=CC3C(=O)N(c4ccccc4)C(=O)C32)cc(OC)c1OC (configuration not stated),-1.68 (inactive)
12,CC(C)[Si]1(C(C)C)O[C@@H](c2ccccc2)c2cc(-c3ccc(-c4ccc(Cl)c(Cl)c4)o3)nc(-c3ccccc3)c21,-0.274 (inactive)
13,CCOC(=O)C[C@H]1[C@H](OC(=O)c2ccc(C(=O)c3ccccc3)cc2)[C@@H](NC(=O)c2ccc3ccccc3n2)c2cc(OCCCO)ccc2N1C(=O)c1ccccc1,-0.266 (inactive)
14,CC(C)C(O)C1C=CC2C(=O)NC(=O)C2N1Nc1ccc(Cl)cc1Cl (configuration not stated),-1.59 (inactive)
15,COc1ccc(C#Cc2ccc3c(c2)[C@]2(C(=O)N3)[C@H](C(=O)Nc3nc4ccccc4s3)[C@H]3C(=O)O[C@H](c4ccccc4)[C@H](c4ccccc4)N3[C@@H]2c2ccc(O)cc2)cc1,0.283 (inactive)
16,COC(=O)[C@@]1(Cc2ccccc2)N=C(c2ccc(OCCCO)cc2)O[C@H]1c1ccccc1,-2.96 (inactive)
17,[N-]=[N+]=Nc1ccccc1[C@H]1OC(c2ccc(OCCCO)cc2)=N[C@@]1(CCS(=O)(=O)c1ccccc1)C(N)=O,0.952 (inactive)
18,O=C1C[C@@](C(=O)NC2CC2)(c2ccc([N+](=O)[O-])cc2)[C@@H](c2ccc(CO)cc2I)N1C1CCCCC1,-0.191 (inactive)

row,Compound,z-score
1,COc1cc2c(cc1OC)CN(C(=O)[C@H]1[C@@H]3C(=O)O[C@@H](c4ccccc4)[C@@H](c4ccccc4)N3[C@@H](c3ccc(O)cc3)[C@]13C(=O)Nc1ccccc13)CC2,-0.426 (inactive)
2,O=C1O[C@H](c2ccccc2)[C@H](c2ccccc2)N2[C@H]1[C@@H](C(=O)N1CCCCCCC1)[C@]1(C(=O)Nc3ccc(C#CC4=CCCCC4)cc31)[C@H]2c1ccc(OCCO)cc1,0.241 (inactive)
3,COC(=O)[C@@]1(CCC(=O)OC(C)(C)C)N=C(c2ccc(OCCCO)cc2)O[C@H]1c1ccccc1N=[N+]=[N-],-6.96 (inactive)
4,O=C1C2C=CC(C(O)c3cc(C(F)(F)F)cc(C(F)(F)F)c3)N(n3cnnc3)C2C(=O)N1Cc1ccccc1 (configuration not stated),-0.497 (inactive)
5,CCCCCN1CC=CC23O[C@@H]4C=CCCOC(=O)C4[C@H]2C(=O)N(CCCCCO)[C@@H]3C1=O (some centres not stated),0.66 (inactive)
6,COc1ccc([Si](C)(C)[C@@H]2[C@@H](CCO)O[C@]3(C(=O)N(Cc4ccc(N(C=O)c5ccccc5)cc4)c4ccccc43)[C@H]2C)cc1,-2.44 (inactive)
7,C=CCOC(=O)[C@H]1[C@@H]2C(=O)O[C@@H](c3ccccc3)[C@@H](c3ccccc3)N2[C@@H](c2ccc(OCCOC(=O)[C@H]3C[C@H]4C(=O)N[C@@H](CCCCNC(C)=O)C(=O)N4[C@H]3c3cccc(OCCO)c3)cc2)[C@]12C(=O)Nc1ccccc12,0.618 (inactive)
8,[N-]=[N+]=NCc1ccccc1C[C@]1(C(N)=O)COC(c2ccc(OCCCO)cc2)=N1,0.424 (inactive)
9,C=C(CC1([C@@H](NP(=O)(c2ccccc2)c2ccccc2)[C@H]2C[C@@H]2CCCC)CC1)c1ccccc1,1.07 (inactive)
10,CC[C@@H]1C=C(C(=O)O)[C@H](c2ccc(Br)cc2)N1S(=O)(=O)c1ccc(C)cc1,-0.459 (inactive)
11,C=C(CCCC)/C(=C/C[C@H](OC(C)=O)c1ccccc1OCCO)c1cc(C(=O)OC)ccc1OC,0.911 (inactive)
12,COC(=O)[C@@]1(Cc2ccc(OC)cc2)[C@H]2c3cc(C(=O)N(C)C)n(C)c3C[C@H]2CN1C(=O)c1ccccc1,-2.26 (inactive)
13,CN(C)CCCCCCNC(=O)[C@H]1C[C@H]2C(=O)N[C@@H](CCCCN)C(=O)N2[C@H]1c1cccc(OCCO)c1,-0.0889 (inactive)
14,NC(=O)NCC#Cc1ccc2c(c1)[C@]1(C(=O)N2)[C@H](c2ccccc2OCCO)N2[C@H](c3ccccc3)[C@H](c3ccccc3)OC(=O)[C@H]2[C@@H]1C(=O)Nc1nc2ccccc2s1,0.528 (inactive)
15,CC1CC/C=C\[C@H]2OC34C=CCN(C(C)(C)C)C(=O)[C@H]3N(CCO)C(=O)[C@@H]4C2C(=O)O1 (some centres not stated),-0.0542 (inactive)
16,C=C(COC)/C(=C/C[C@H](OC(C)=O)c1ccc(CO)o1)c1cc(C(=O)OC)ccc1OC,-0.891 (inactive)
17,CNS(=O)(=O)c1ccc(C)cc1,0.68 (inactive)
